Compound activity: PubChem, National Center for Advancing Translational Sciences (NCATS)
Eya2 phos inh: inhibitors of human Eya2 phosphatase activity; O00167; recombinant Eya2, OMFP fluorescence dephosphorylation (OMFP is methylfluorescein phosphate); Potency, µM (highest dose often 76.9 µM), most hits filed as inhibitors; 0.006% of 330,000 active
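Eya2 (0.2 uM) preincubated 10 min at ambient with compound, then OMFP substrate added at 50 uM; 10 min reaction in 50 mM HEPES pH 7.5, 50 mM NaCl, 5 uM MgCl2, 0.05% BSA, 1 mM DTT. Fluorescence read at Ex 485/Em 525 nm.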
RGS4 inhibitor: blocks human RGS4-accelerated GTP hydrolysis. P49798. Transcreener GDP fluorescence polarization, RGS4-accelerated GTP hydrolysis. Potency, µM (highest dose often 114 µM), usual class: inhibitors. 0.039% of 390,000 active. AID 504845; further: nearly all actives have a fitted effect of over 75% in size
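MLSMR compounds (23 nl, pin-transferred) preincubated 10 min at room temperature with a 500nM (2x) first reagent, then RGS4 at 900nM (2x) plus Transcreener GDP mix added; fluorescence polarization (620/688 nm) read before and after 90 min at 30 °C.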
USP2a inh: USP2a (human) protease inhibition; Potency, µM (titrated, usually from 38.3 µM), most hits filed as inhibitors; 0.01% of 330,000 active; AID 463254; O75604; USP2 core, Ub-CHOP2 coupled fluorogenic reporter, 485/531
Target sequence (O75604 whole entry, looked up): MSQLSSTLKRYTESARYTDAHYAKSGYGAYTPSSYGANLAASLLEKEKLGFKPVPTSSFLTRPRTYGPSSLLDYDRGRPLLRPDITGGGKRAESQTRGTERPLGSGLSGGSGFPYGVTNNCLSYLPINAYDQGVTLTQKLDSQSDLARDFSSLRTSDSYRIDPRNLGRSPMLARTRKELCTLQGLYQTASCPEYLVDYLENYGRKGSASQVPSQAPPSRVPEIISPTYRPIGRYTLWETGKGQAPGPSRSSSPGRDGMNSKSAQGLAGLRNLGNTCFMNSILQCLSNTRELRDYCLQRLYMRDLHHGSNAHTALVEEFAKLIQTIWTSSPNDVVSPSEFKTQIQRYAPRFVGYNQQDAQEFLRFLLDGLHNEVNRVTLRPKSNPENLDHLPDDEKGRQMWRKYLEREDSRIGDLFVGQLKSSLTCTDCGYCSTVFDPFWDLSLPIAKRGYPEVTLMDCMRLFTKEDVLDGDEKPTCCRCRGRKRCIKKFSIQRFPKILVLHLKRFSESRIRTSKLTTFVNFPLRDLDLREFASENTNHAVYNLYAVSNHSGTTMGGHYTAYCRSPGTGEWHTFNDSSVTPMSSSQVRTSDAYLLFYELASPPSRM
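Deubiquitinase activity read as fluorescence (485/531 nm) after Ub-CHOP2 cleavage activates the enterokinase reporter on its substrate; USP2 core 10nM, Ub-CHOP2 and substrate 25nM each, 30min compound preincubation then 60min RT; data normalized to NEM, curves fitted.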
GCN5L2 inh: blocks human GCN5L2 histone acetyltransferase | GCN5L2 HAT assay, ThioGlo1 CoA-SH fluorescence | 0.21% of 390,000 active | Potency, µM (doses to about 58.9 µM), hits mostly inhibitors | Q92830 | AID 504327
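Compounds, pin-transferred from DMSO stocks, meet 20nM GCN5L2 for 15 min before the reaction begins with H3(1-25) peptide (75uM) and acetyl-CoA (70uM). Thiol-reactive ThioGlo1 reports CoA release over 20 min at room temperature.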
BCR signal inh: chronic active BCR signaling inhibition; ABC-DLBCL IkBa-CBG/CBR reporter, luminescence ratio, 4 h; Potency, µM (highest dose often 46.1 µM), actives largely listed as inhibitors; 0.05% of 340,000 active; AID 493014; active means well fitted inhibition curve with a large enough effect in the signal ratio, with a control signal flat, not every such curve was filed as active; inconclusive means small, poorly fitted or top-dose-only effect, or effect the other way, or a change in a side signal; the % refers to the signal ratio
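TMD8 human ABC-DLBCL cells with doxycycline-inducible IκBα–green luciferase fusion and unfused red luciferase, in 0.5% FBS medium; compounds up to 46 uM, 4 h at 37C. Green/red luminescence ratio, filter-overlap corrected, fitted to concentration-response curves.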
uPA generation: cell surface uPA generation inhibition. cell surface uPA generation assay, qHTS. Potency, µM (series often up to 38.3 µM), actives largely listed as inhibitors. 0.31% of 330,000 active. AID 540303; active means well fitted inhibition curve with a large enough effect; inconclusive means small, poorly fitted or top-dose-only effect; inactive means no such curve, though single readings can be large or run the other way; tested in mouse RAW 264.7 cells; further: nearly all actives have a fitted effect of over 55% in size
Numbers stand for hits; – = inactive; ? = inconclusive; · = no result shown; ! = repeats disagree; [ ] = dose if it differs, or a comment. Rows were chosen to be rich in hits. Some 0.52% of all compounds tested hit in one or more screens of this group. Unless noted, the call rests on the fitted dose curve; in most records, active means well fitted curve in the direction sought with a large enough effect; inconclusive means small, poorly fitted or top-dose-only effect, or another doubt; inactive means no such curve, though single readings can be large; an effect the other way counts as inactive or inconclusive.

SMILES	Eya2 phos inh	RGS4 inhibitor	USP2a inh	GCN5L2 inh	BCR signal inh	uPA generation
O=C(Nc1ccccc1Cl)C1CCCN(S(=O)(=O)c2cccc3cccnc23)C1 (centres undefined)	–	–	–	–	–	–
CC(C)=CCC/C(C)=C/CNC(=O)C[C@H]1C[C@H](C(=O)N2CCOCC2)[C@@]2(C)c3[nH]c4cc(CCC(=O)N(C)C)ccc4c3CCN2C1=O	–	–	–	–	?	10µM
Cn1nc(-c2ccc(OCC(=O)Nc3cccc(C(F)(F)F)c3)cc2)c2ccccc2c1=O	·	–	·	–	·	·
O=C(COC(=O)Cn1cnc2ccccc21)Nc1cc2c(cc1Cl)C(=O)c1ccccc1C2=O	–	–	–	–	–	5µM
O=C(Cc1ccc(Cl)cc1)NNS(=O)(=O)c1ccc([N+](=O)[O-])cc1	–	–	–	–	–	–
COc1ccc(S(=O)(=O)N2CCN(c3ccccc3F)CC2)cc1-c1noc(C)n1	·	?	·	15.8µM	·	·
COc1cccc(-c2cc(NCc3cccc(C)c3)ncn2)c1	·	·	·	–	·	·
CC(C)C[C@H](NC(=O)[C@@H]1CCC(=O)N1)C(=O)N[C@@H](Cc1ccc(O)cc1)C(=O)N[C@@H](CCC(=O)O)C(=O)N[C@@H](CC(N)=O)C(=O)N[C@@H](CCCCN)C(=O)N1CCC[C@H]1C(=O)N[C@@H](CCCN=C(N)N)C(=O)N[C@@H](CCCN=C(N)N)C(=O)N1CCC[C@H]1C(=O)N[C@@H](Cc1ccc(O)cc1)C(=O)O	·	·	·	–	·	·
CC(=O)c1ccc2c(c1)C1C=CCC1C(c1ccncc1)N2 (centres undefined)	–	–	–	–	–	–
CC(C)=CCC/C(C)=C/CNC(=O)C[C@H]1C[C@H](C(=O)N2CCCCC2)[C@@]2(C)c3[nH]c4cc(CCC(=O)N(C)C)ccc4c3CCN2C1=O	–	–	–	–	–	?
O=C(CSc1nnc(-c2cccnc2)n1Cc1ccco1)NCc1ccc2c(c1)OCO2	–	–	–	–	–	·
COc1ccc(OC)c(-c2nnc3n2N=C(c2ccc(OC)c(OC)c2)CS3)c1	–	–	–	–	?	?
COc1ccccc1N1CCN(Cc2cc(Br)c(O)c3ncccc23)CC1	–	–	–	–	?	2.8µM
COc1ccc(-c2nn3c(C4CCCCC4)nnc3s2)cc1OC	–	?	–	–	14µM	–
CCOC(=O)c1c(C)[nH]c(C)c1S(=O)(=O)N1CCN(c2cccc(C(F)(F)F)c2)CC1	·	–	·	–	·	·
O=C(COc1ccccc1Cl)OCc1cc(=O)n2nc(C3CC3)sc2n1	·	–	·	–	·	·
COc1cccc(NC(=O)Nc2nccc(C)n2)c1	–	–	–	–	–	2.5µM
C/C(=N/NC(=O)c1cccs1)c1c(C)[nH]n(-c2nc3ccccc3s2)c1=O	–	–[11.4 µM]	–	–	?	1.58µM
c1ccc2cc(C3=NCCN3)ncc2c1	·	–	·	–	·	·
O=C(Nc1ccccc1)C12CC1/C(=N\O)c1ccccc1O2 (centres undefined)	·	·	·	–	·	·
COc1ccc2nc(NC(=O)c3c(C)noc3C)sc2c1	–	–	–	–	?	?
CCc1c(C)c(C#N)c2nc3ccccc3n2c1Cl	–	·	–	–	8.2µM	·
CCOc1ccc(N(C(=O)c2ccc(OC)cc2)S(=O)(=O)c2ccc3c(c2)n(C)c(=O)n3C)cc1	·	–	·	–	·	·
Cc1cc(NC(=O)CSc2nc(-c3cccs3)nc3ccccc23)no1	–	–	–	–	–	1.8µM
CCCCCCCC/C=C/CCCCCCCC(=O)NCCOP(=O)(O)O	·	·	·	7.1µM	·	·
SMILES	Eya2 phos inh	RGS4 inhibitor	USP2a inh	GCN5L2 inh	BCR signal inh	uPA generation
O=C(/C=C/c1cccc(O)c1)c1ccc(N2CCOCC2)cc1	–	–	–	–	?	10µM
Clc1ccc(N=c2ssnc2Cl)cc1	–	?	–	14.1µM	?	–
CCOc1ccc(C2=Nn3c(nnc3-c3ccc(OC)cc3)SC2)cc1	–	?	–	–	13µM	–
COc1cc(-c2noc(C)c2C#Cc2ccccn2)cc(OC)c1OC	–	–	–	–	?	0.35µM
COc1ccc(Nc2nc3c(S(=O)(=O)c4ccccc4)nnn3c3ccc(Cl)cc23)cc1OC	·	–	·	–	·	·
COc1cccc(NC(=O)CSc2nnc3[nH]c(=O)cc(-c4ccccc4)n23)c1	·	–	·	–	?	·
N[C@H](Cc1c[nH]c2ccccc12)C(=O)O	·	21.2µM	·	?	·	·
CC(=O)Nc1nc(C)c(-c2csc(Nc3cccc([N+](=O)[O-])c3)n2)s1	–	?	–	–	?	–
COc1ccccc1Nc1nc(-c2sc(NC(=O)C(C)(C)C)nc2C)cs1	–	–	–	–	–	5.62µM
CC1(C)CC(=O)c2sc(NC(=O)c3ccco3)nc2C1	–	–	–	–	?	10µM
COc1ccc(N=Cc2sc3ccccc3c2Cl)cc1	–	–	–	–	–	–
O=C1CSC(=Nc2ccc(Cl)cc2)N1	–	–	–	–	–	–
Cc1ccc(-n2nc3c(c2NC(=O)c2cccs2)CSC3)cc1	–	–	–	3.5µM	–	–
COc1ccc(-c2cc(-c3nnc(COC(=O)CC4CC5CCC4C5)o3)c3ccccc3n2)cc1OC (centres undefined)	–	–	–	35µM	–	–
CC1Cc2ccccc2N1c1ncnc2c1nnn2Cc1ccccc1 (centres undefined)	–	–	–	22µM	?	·
CCc1ccc(Nc2n[n+](-c3ccccc3)c(-c3c(Cl)cccc3Cl)s2)cc1	–	–	–	–	?	13µM
CCCCc1ccc(NC(=O)C2(C)Cc3ccccc3C(=O)O2)cc1 (centres undefined)	·	–	·	–	·	·
c1nc(NC2CCNCC2)c2cc(-c3ccoc3)ccc2n1	·	·	·	20µM	·	·
O=c1c(O)cc(C2Oc3cc(O)cc(O)c3CC2O)cc2c(C3Oc4cc(O)cc(O)c4CC3O)cc(O)c(O)c12 (centres undefined)	·	·	·	12.6µM	·	·
CCCCC1C(=O)CC[C@H]2[C@@H]1CC(=O)[C@@H]2C/C=C\CCCC(=O)O (some centres undefined)	–	–	–	–	21µM	?
C[C@H](N)C(=O)NCC(=O)N[C@H]1CSSC[C@@H](C(=O)O)NC(=O)[C@H](CO)NC(=O)[C@H]([C@@H](C)O)NC(=O)[C@H](Cc2ccccc2)NC(=O)[C@H]([C@@H](C)O)NC(=O)[C@H](CCCCN)NC(=O)[C@H](Cc2c[nH]c3ccccc23)NC(=O)[C@H](Cc2ccccc2)NC(=O)[C@H](Cc2ccccc2)NC(=O)[C@H](CC(N)=O)NC(=O)[C@H](CCCCN)NC1=O	·	·	·	–	·	·
COc1ccc(-c2cc(=O)c3cc(C)ccc3[nH]2)cc1	–	–	–	?	–	?
Cc1cc(O)c(C=O)c2c1C(=O)Oc1c(COC(=O)/C=C/C(=O)O)c(O)c(C(=O)O)c(C)c1O2	·	·	·	20µM	·	·
Cc1c2oc3c(C)ccc(C(=O)NC4C(=O)NC(C(C)C)C(=O)N5CCCC5C(=O)N(C)CC(=O)N(C)C(C(C)C)C(=O)OC4C)c3nc-2c(C(=O)NC2C(=O)NC(C(C)C)C(=O)N3CCCC3C(=O)N(C)CC(=O)N(C)C(C(C)C)C(=O)OC2C)c(N)c1=O (centres undefined)	·	?	·	–	·	·
CCOc1ccccc1NC(=O)Nc1cc2c(cc1N1CCCCC1)n(CC)c(=O)n2CC	·	–	·	–	·	·
